A number with no mark means an inactive call. Results filed as inconclusive are left out. Calls of active or inactive are those of the source. The call rests on the fitted dose curve; in most records, active means well fitted curve in the direction sought with a large enough effect; inconclusive means small, poorly fitted or top-dose-only effect, or another doubt; inactive means no such curve, though single readings can be large; an effect the other way counts as inactive or inconclusive.
Tested on: not listed separately
Assay: qHTS to identify inhibitors of the type 1 interferon - major histocompatibility complex class I in skeletal muscle: primary screen against the NCATS Pharmaceutical Collection (AID 1347407);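 further: luminescence of HiBiT knocked into endogenous HLA-B as interferon-induced MHC class I level; on the % scale 0 is the no-effect control and ±100 the full control effect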
Details: human skeletal muscle cells, IFN-b-induced MHC-I HiBiT luminescence, 24 h; series mostly up to 45.9 µM; activity change, negative = inhibition: at the top concentration
Outline: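 Immortalized human myoblasts (C25cl48) with HiBiT knocked into endogenous HLA-B*08:01 were stimulated with 4.0 ng/ml IFN-beta and treated with compounds ([…] top 46 uM) for 24 hrs at 37 C. HiBiT lytic luminescence read.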

| SMILES | activity change, negative = inhibition | Potency |
| --- | --- | --- |
| COC[C@@H](c1ccc(C(F)(F)F)cc1)N1CCN(C2(C)CCN(C(=O)c3c(C)ncnc3C)CC2)C[C@H]1C | -3.1% |  |
| CN(C)c1cc(NC(=O)CNC(C)(C)C)c(O)c2c1C[C@@H]1C[C@H]3[C@H](N(C)C)C(=O)C(C(N)=O)=C(O)[C@@]3(O)C(=O)C1=C2O | 3.06% |  |
| N#C[C@H]1C[C@H]2C[C@@H]2N1C(=O)[C@@H](N)C12CC3CC(CC(O)(C3)C1)C2 | -10.4% |  |
| O=C(O)c1cc(-c2ccccc2)nc2ccccc12 |  | inactive |
| OC[C@@H](O)[C@H](O)[C@H](O)[C@@H](O)CO |  | inactive |
| O=C(O)Cc1cccc2ccccc12 |  | inactive |

Tested on: not listed separately
Assay: qHTS for inhibitors of adenylyl cyclases using a fission yeast platform: a pilot screen against the NCATS LOPAC library (AID 1347410);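 further: plate controls were DMSO vehicle for no effect and DPI positive control for full effect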
Details: S. pombe CHP2027, fbp1-GFP fluorescence, 18 h, yeast expressing mammalian AC9 and human GNAS; series mostly up to 57.5 µM; activity, positive = inhibition (GFP gain): at the top concentration
Outline: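 S. pombe CHP2027 (AC9-GNAS-PDE4D2) carrying PKA-repressed fbp1-GFP, incubated 18 h at 30C in EMM with LOPAC compounds at up to 57 uM. GFP gain-of-signal read by laser scanning cytometry; DMSO negative control.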

| SMILES | activity, positive = inhibition (GFP gain) | outcome |
| --- | --- | --- |
| CCCNC(=O)NS(=O)(=O)c1ccc(Cl)cc1 | -0.438% |  |
| CC1(C)CCC2=C(O1)c1ccccc1C(=O)C2=O | -0.438% |  |
| CCN(CC)CCNC(=O)c1ccc(N)cc1 | -0.438% |  |
| CC/C(=C(\c1ccccc1)c1ccc(OCCN(C)C)cc1)c1ccccc1 |  | inactive |
| O=c1cc(-c2ccc(O)cc2)oc2cc(O)cc(O)c12 | -0.438% |  |
| CC(C)(C)c1ccc(C(O)CCCN2CCC(C(O)(c3ccccc3)c3ccccc3)CC2)cc1 (configuration not stated) | 0.865% |  |
| Clc1ccc(C(c2ccc(Cl)cc2)n2cc[n+](CC(OCc3ccc(Cl)cc3Cl)c3ccc(Cl)cc3Cl)c2)cc1 (configuration not stated) | 2.44% |  |
| NC(N)=Nc1nc(CSCC/C(N)=N/S(N)(=O)=O)cs1 | 1.33% |  |

Tested on: not listed separately
Assay: qHTS to identify inhibitors of the type 1 interferon - major histocompatibility complex class I in skeletal muscle: primary screen against the NCATS Mechanism Interrogation Plate v5.0 (MIPE) Libary (AID 1347411); further: nearly all actives have a fitted effect of over 65% in size; further: potency means the concentration at half of the fitted maximal effect;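 on activity change, negative = inhibition: plate controls were vehicle for no effect and reference inhibitor for full effect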
Details: iHSKM cells + IFN-b, HiBiT-tagged MHC-I luminescence, 24 h; series mostly up to 45.8 µM; activity change, negative = inhibition: at the top concentration
Outline: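 Immortalized human C25cl48 myoblasts with HiBit knocked into endogenous HLA-B*08:01 were stimulated with 4.0 ng/ml IFN-beta and exposed to compounds (11-point 1:3 titration, top 46 uM final) for 24 hrs at 37 C; HiBiT lytic luminescence measured.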

| SMILES | activity change, negative = inhibition | Potency |
| --- | --- | --- |
| Nc1ncnc2ccccc12 | -9.59% |  |
| COc1ccc(-c2nc(N3CCOCC3)c3sc(CN(C)c4ncc(C(=O)NO)cn4)cc3n2)cn1 |  | 0.033 µM (active) |
| CCNc1cc(NC2CCC(O)CC2)nc(Nc2ccc3c(ccn3Cc3ccccc3)c2)n1 (configuration not stated) | -5.26% |  |
| CC#CCn1c(N2CCC[C@@H](N)C2)nc2c1c(=O)n(Cc1nc(C)c3ccccc3n1)c(=O)n2C | -2.87% |  |
| C=C1C(=O)OC(CCCCCCCC)C1C(=O)O (configuration not stated) |  | 18.6 µM (active) |
| Cc1ccc(/C=N/NC(=O)c2ccccc2Oc2ccccc2)o1 | -10.9% |  |
| O=C(NCc1ccncc1)C12C[C@H]3C[C@@H](C1)CC(c1ccc(Cl)cc1)(C3)C2 | -9.19% |  |
| CC(C)(C)Cn1c(N)nc2ccc(-c3[nH]c(C(C)(C)C)nc3-c3ccc(F)cc3)nc21 | -19.2% |  |
| CC/C(=C(\c1ccccc1)c1ccc(OCCN(C)C)cc1)c1ccccc1 |  | 30.1 µM (active) |
| CC(C)(C(=O)NCC(F)(F)C(F)(F)F)C(=O)N[C@@H]1C(=O)Nc2ccccc2-c2ccccc21 | 0.863% |  |
| COc1cc(NC(=O)c2ccc(-c3ccc(Cl)cc3)o2)cc(OC)c1 | -19.3% |  |
| c1ccc2c(Cc3c[nH]c4ccccc34)c[nH]c2c1 | -8.37% |  |
| COc1ccc(-c2coc3cc(O)cc(O)c3c2=O)cc1 |  | 16.5 µM (active) |
| O=C(NOCC(O)CO)c1cc(Br)c(F)c(F)c1Nc1ccc(I)cc1F (configuration not stated) | -32.2% |  |
| CC(C)C[C@H](CC(=O)O)C(=O)N[C@@H](Cc1c[nH]c2ccccc12)C(=O)N[C@@H](C)c1ccccc1 | -7.2% |  |
| CS(=O)(=O)N(Cc1ccco1)CC(O)Cn1c2ccccc2c2ccccc21 (configuration not stated) | -8.49% |  |
| N#CC1(c2ccc(NC(=O)c3cccnc3NCc3ccncc3)cc2)CCCC1 | -5.65% |  |
| O=C(O)c1cc(O)c2c(c1)C(=O)c1cccc(O)c1C2=O | -7.9% |  |
| C[C@H](NC(=O)c1sccc1OCc1ccc(Cl)cc1)c1ccccc1 | -26.4% |  |
| CC(C)[C@H](CO)Nc1nc(Nc2ccc(C(=O)O)c(Cl)c2)c2ncn(C(C)C)c2n1 | -11.5% |  |
| CC(=O)OC1C(C)OC(Oc2c(-c3ccc(O)cc3)oc3cc(O)cc(O)c3c2=O)C(O)C1OC(C)=O (configuration not stated) | 5.3% |  |
| Clc1ccc(C(c2ccc(Cl)cc2)n2cc[n+](CC(OCc3ccc(Cl)cc3Cl)c3ccc(Cl)cc3Cl)c2)cc1 (configuration not stated) |  | 16.5 µM (active) |

Biological target: Protein phosphatase 1D (Homo sapiens) (UniProt O15297)
Assay: RapidFire Mass Spectrometry qHTS Assay for Modulators of WT P53-Induced Phosphatase 1 (WIP1) (AID 1347424);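 further: amount of dephosphorylated VEPPL-S-QETFS peptide product formed by WIP1; plate controls were DMSO wells for no effect and GSK830371 inhibitor control at 10 µM for full effect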
Details: WIP1 dephosphorylation of phosphopeptide, RapidFire MS; series mostly up to 63 µM; activity change, negative = inhibition: at the top concentration
Outline: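 WIP1 (10 nM final) was preincubated 1 h at room temperature with compounds in Tris-HCl pH 7.5, 30 mM MgCl2, TCEP, EGTA, BSA; 2 uM VEPPL-pS-QETFS phosphopeptide was added for 5 min, quenched with formic acid, and dephosphorylated product quantified by RapidFire MS.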

Sequence of Protein phosphatase 1D (Homo sapiens) (O15297 whole entry, looked up): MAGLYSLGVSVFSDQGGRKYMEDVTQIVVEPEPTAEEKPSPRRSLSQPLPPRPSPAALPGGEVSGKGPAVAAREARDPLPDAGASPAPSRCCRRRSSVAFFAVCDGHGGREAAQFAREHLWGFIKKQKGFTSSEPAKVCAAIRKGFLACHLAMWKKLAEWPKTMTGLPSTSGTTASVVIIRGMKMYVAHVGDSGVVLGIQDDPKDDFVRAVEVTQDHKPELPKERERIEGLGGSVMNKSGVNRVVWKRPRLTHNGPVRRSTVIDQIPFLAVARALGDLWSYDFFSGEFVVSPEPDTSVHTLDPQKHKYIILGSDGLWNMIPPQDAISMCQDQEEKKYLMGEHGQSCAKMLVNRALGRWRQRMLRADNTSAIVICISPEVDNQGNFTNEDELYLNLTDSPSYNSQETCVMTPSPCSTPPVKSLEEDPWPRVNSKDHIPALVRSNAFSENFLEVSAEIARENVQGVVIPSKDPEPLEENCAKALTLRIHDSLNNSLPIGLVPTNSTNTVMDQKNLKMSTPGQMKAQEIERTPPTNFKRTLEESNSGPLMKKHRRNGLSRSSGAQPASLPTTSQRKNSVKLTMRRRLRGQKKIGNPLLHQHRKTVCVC

| SMILES | activity change, negative = inhibition | outcome |
| --- | --- | --- |
| COC[C@@H](c1ccc(C(F)(F)F)cc1)N1CCN(C2(C)CCN(C(=O)c3c(C)ncnc3C)CC2)C[C@H]1C | 25.6% |  |
| N#C[C@H]1C[C@H]2C[C@@H]2N1C(=O)[C@@H](N)C12CC3CC(CC(O)(C3)C1)C2 | -1% |  |
| O=C(O)c1cc(-c2ccccc2)nc2ccccc12 | 0.948% |  |
| CCCNC(=O)NS(=O)(=O)c1ccc(Cl)cc1 | -18.3% |  |
| OC[C@@H](O)[C@H](O)[C@H](O)[C@@H](O)CO |  | inactive |
| CCN(CC)CCNC(=O)c1ccc(N)cc1 | 5.47% |  |
| CC/C(=C(\c1ccccc1)c1ccc(OCCN(C)C)cc1)c1ccccc1 | 41% |  |
| CC(C)(C)c1ccc(C(O)CCCN2CCC(C(O)(c3ccccc3)c3ccccc3)CC2)cc1 (configuration not stated) | 30.5% |  |
| O=C(O)Cc1cccc2ccccc12 |  | inactive |
| NC(N)=Nc1nc(CSCC/C(N)=N/S(N)(=O)=O)cs1 | -7.4% |  |

Tested on: not listed separately
Assay: Validation qHTS assay for inhibitors of Activation Induced Cytidine Deaminase (AID): UDG Counterscreen signal (AID 1347427); further: 0% is about no effect
Details: biochemical UDG counterscreen, fluorescence signal; series mostly up to 115 µM; activity, negative = inhibition: at the top concentration
Outline: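 Counterscreen read of UDG activity (2 U/mL, 4/3x) in the FRET deamination format with AID (1 uM, 4/3x), DJC20/DJC23 substrates (250 nM, 4x), 4 h at room temperature. NaOH stop, fluorescence at 560 ex/665 em.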

| SMILES | activity, negative = inhibition |
| --- | --- |
| CCCNC(=O)NS(=O)(=O)c1ccc(Cl)cc1 | 10.7% |
| CC/C(=C(\c1ccccc1)c1ccc(OCCN(C)C)cc1)c1ccccc1 | -1.71% |
| O=c1cc(-c2ccc(O)cc2)oc2cc(O)cc(O)c12 | 2.06% |
| CC(C)(C)c1ccc(C(O)CCCN2CCC(C(O)(c3ccccc3)c3ccccc3)CC2)cc1 (configuration not stated) | -5.75% |
| Clc1ccc(C(c2ccc(Cl)cc2)n2cc[n+](CC(OCc3ccc(Cl)cc3Cl)c3ccc(Cl)cc3Cl)c2)cc1 (configuration not stated) | -3.67% |
| NC(N)=Nc1nc(CSCC/C(N)=N/S(N)(=O)=O)cs1 | 7.13% |
